Measured values as given in PubChem BioAssay.
The source made the active and inactive calls.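 The calls were made as follows, unless noted: active = thallium flux through the channel raised or lowered by more than 3 SD from vehicle-only wells, actives on both sides; inactive = the rest.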

Tests used:
F380Y = test: modulators of BK channel variants, profiling panel, selectivity assay, cell-based, U2OS BacMam, thallium flux, beta subunits (AID 1259406); conditions: at 30 µM;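 also: initial slope of Thallos dye fluorescence rise after thallium is added; log ratio against the mean of 0.3% DMSO vehicle wells on the same plate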
F380Y/beta1 = test: as above; conditions: at 30 µM
F380Y/beta2Delta = test: as above; conditions: at 30 µM
F380Y/beta4 = test: as above; conditions: at 30 µM
[1] = target: Calcium-activated potassium channel subunit alpha-1 (Homo sapiens) + Leucine-rich repeat-containing protein 26 (Homo sapiens) (UniProt Q12791+Q2I0M4); test: as above; conditions: F380Y/Slo1WT/gamma1, at 30 µM
R275C = test: as above; conditions: at 30 µM
R275C/beta1 = test: as above; conditions: at 30 µM
R275C/beta2Delta = test: as above; conditions: at 30 µM
R275C/beta4 = test: as above; conditions: at 30 µM
R275C/Slo1WT/beta2 = test: as above; conditions: at 30 µM
[2] = antimalarial activity against Dd2 strain (AID 2302;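 active = growth inhibition above 50% at the single 2 µM test dose, taken to imply half-maximal potency below 2 µM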;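 also: 0% = DMSO untreated growth and 100% = chloroquine plus artemisinin killed control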); conditions: P. falciparum Dd2 in RBCs, LDH growth readout, 72 h; at 2 µM; stronger effect = higher value
[3] = HepG2 cytotoxicity, primary screen, cytotoxicity control for P. falciparum antimalarial project, cell-based, ATP luminescence (AID 2303;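 active = inhibition above 50%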;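 also: 0% = DMSO wells and 100% = digitonin-killed cells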); conditions: HepG2 viability, 24-48 h, at 10 µM, stronger effect = higher value
[4] = target: L-lactate dehydrogenase (Plasmodium falciparum (isolate CDC / Honduras)) (UniProt Q27743); test: PfLDH activity inhibition – cell lysate, 3D7 strain, counter-screen for P. falciparum growth inhibition project (AID 2304; call rule not given here;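 also: 0% = vehicle and 100% = reference inhibitor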); conditions: P. falciparum 3D7 crude extract, LDH APAD/NBT absorbance; at 2 µM; stronger effect = higher value
[5] = inhibition of 3D7 malaria parasite growth – strain 3D7 (AID 2306; call rule not given here;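 also: 0% = DMSO wells and 100% = chloroquine plus artemisinin control wells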); conditions: P. falciparum 3D7 erythrocytic growth, LDH absorbance, 72 h; at 2 µM; stronger effect = higher value
[6] = target: Protein kinase 7 (PK7), Plasmodium falciparum 3D7 (PF3D7_0213400) (UniProt Q7YTF7); test: inhibition of Plasmodium PK7 catalytic activity – biochemical, TCAMS antimalarial set, Kinase-Glo luminescence (AID 1159587; call rule not given here); conditions: recombinant PfPK7, Kinase-Glo ATP depletion luminescence
Protein kinase 7 (PK7), Plasmodium falciparum 3D7 (PF3D7_0213400), sequence (Q7YTF7 1-343): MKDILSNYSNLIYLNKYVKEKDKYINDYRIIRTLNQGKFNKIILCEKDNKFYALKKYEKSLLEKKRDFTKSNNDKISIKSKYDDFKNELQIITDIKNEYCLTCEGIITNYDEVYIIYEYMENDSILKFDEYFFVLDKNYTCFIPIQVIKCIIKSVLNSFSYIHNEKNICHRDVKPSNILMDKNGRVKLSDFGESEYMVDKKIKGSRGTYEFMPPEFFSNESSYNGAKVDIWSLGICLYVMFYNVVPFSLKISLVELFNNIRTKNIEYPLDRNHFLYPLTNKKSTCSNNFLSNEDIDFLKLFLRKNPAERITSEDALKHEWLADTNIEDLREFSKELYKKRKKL

Calcium-activated potassium channel subunit alpha-1 (Homo sapiens) + Leucine-rich repeat-containing protein 26 (Homo sapiens), sequence (Q2I0M4 whole entry, looked up, one chain of several): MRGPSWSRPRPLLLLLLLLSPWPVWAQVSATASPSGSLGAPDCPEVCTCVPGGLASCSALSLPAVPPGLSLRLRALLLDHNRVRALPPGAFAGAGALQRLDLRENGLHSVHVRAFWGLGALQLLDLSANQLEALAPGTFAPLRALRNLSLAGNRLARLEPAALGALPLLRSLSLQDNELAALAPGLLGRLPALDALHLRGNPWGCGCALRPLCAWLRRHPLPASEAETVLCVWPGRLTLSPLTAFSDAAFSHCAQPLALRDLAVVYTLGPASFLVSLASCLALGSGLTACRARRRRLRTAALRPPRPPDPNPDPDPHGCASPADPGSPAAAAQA
L-lactate dehydrogenase (Plasmodium falciparum (isolate CDC / Honduras)), sequence (Q27743 whole entry, looked up): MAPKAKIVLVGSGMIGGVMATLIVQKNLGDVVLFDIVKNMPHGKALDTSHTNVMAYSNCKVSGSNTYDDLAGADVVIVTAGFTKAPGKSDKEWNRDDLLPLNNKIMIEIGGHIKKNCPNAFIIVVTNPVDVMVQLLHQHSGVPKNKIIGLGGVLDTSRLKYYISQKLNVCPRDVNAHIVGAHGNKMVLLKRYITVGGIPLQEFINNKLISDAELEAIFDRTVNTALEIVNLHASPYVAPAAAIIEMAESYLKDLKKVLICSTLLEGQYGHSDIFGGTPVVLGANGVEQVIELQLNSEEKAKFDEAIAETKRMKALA

Cc1nc(-c2ccc(C(F)(F)F)cc2)sc1CO
inactive: log fold change Tl+ flux (F380Y) 0.0603 | log fold change Tl+ flux (F380Y/beta2Delta) 0.0517 | log fold change Tl+ flux (R275C) 0.0174 | log fold change Tl+ flux (R275C/beta1) 0.0853 | log fold change Tl+ flux (R275C/Slo1WT/beta2) 0.00529
active: log fold change Tl+ flux (F380Y/beta1) 0.197 | log fold change Tl+ flux (F380Y/beta4) 0.104 | log fold change Tl+ flux [1] 0.156 | log fold change Tl+ flux (R275C/beta2Delta) 0.0843 | log fold change Tl+ flux (R275C/beta4) 0.0953

CS(=O)(=O)Cc1ccc(Nc2nccc(-c3c(-c4cccc(C(=O)Nc5c(F)cccc5F)c4)nn4ccccc34)n2)cc1
inactive: inhibition [4] -1% | outcome [6]
active: growth inhibition [2] 92% | inhibition [3] 85% | growth inhibition [5] 96%

Cc1ccc(S(=O)(=O)NC(=O)Nc2nc(-c3ccc(C)c(Cl)c3)c(C)s2)cc1
inactive: log fold change Tl+ flux (F380Y) 0.099 | log fold change Tl+ flux (F380Y/beta2Delta) 0.0427 | log fold change Tl+ flux (R275C/beta2Delta) 0.0622 | log fold change Tl+ flux (R275C/Slo1WT/beta2) 0.0547
active: log fold change Tl+ flux (F380Y/beta1) 0.176 | log fold change Tl+ flux (F380Y/beta4) 0.19 | log fold change Tl+ flux [1] 0.156 | log fold change Tl+ flux (R275C) 0.265 | log fold change Tl+ flux (R275C/beta1) 0.24 | log fold change Tl+ flux (R275C/beta4) 0.211

O=c1[nH]c2ccc(Cl)cc2c2oc(-c3ccccc3)nc12
inactive: log fold change Tl+ flux (F380Y) -0.0228 | log fold change Tl+ flux (F380Y/beta1) 0.00567 | log fold change Tl+ flux (F380Y/beta2Delta) -0.059 | log fold change Tl+ flux (F380Y/beta4) -0.0224 | log fold change Tl+ flux [1] -0.0128 | log fold change Tl+ flux (R275C) 0.01 | log fold change Tl+ flux (R275C/beta1) 0.031 | log fold change Tl+ flux (R275C/beta2Delta) 0.0322 | log fold change Tl+ flux (R275C/beta4) 0.0357 | log fold change Tl+ flux (R275C/Slo1WT/beta2) -0.0021

CS(=O)(=O)Cc1ccc(Nc2nccc(-c3c(-c4cccc(NC(=O)C5CCCCC5)c4)nn4ncccc34)n2)cc1
inactive: inhibition [3] 31% | inhibition [4] 0% | outcome [6]
active: growth inhibition [2] 99% | growth inhibition [5] 98%

CC(=O)C1=C(C)Nc2ccccc2S1
inactive: log fold change Tl+ flux (F380Y) 0.0144 | log fold change Tl+ flux (F380Y/beta1) -0.00709 | log fold change Tl+ flux (F380Y/beta2Delta) -0.0326 | log fold change Tl+ flux (F380Y/beta4) -0.00774 | log fold change Tl+ flux [1] -0.000563 | log fold change Tl+ flux (R275C) 0.0464 | log fold change Tl+ flux (R275C/beta1) -0.0243 | log fold change Tl+ flux (R275C/beta2Delta) -0.0168 | log fold change Tl+ flux (R275C/beta4) -0.00794 | log fold change Tl+ flux (R275C/Slo1WT/beta2) 0.0465

Clc1cc(Cl)c(NN=Cc2cc(C#Cc3ccccc3)cs2)c(Cl)c1
inactive: log fold change Tl+ flux (F380Y) -0.0491 | log fold change Tl+ flux (F380Y/beta1) 0.00923 | log fold change Tl+ flux (F380Y/beta2Delta) -0.0555 | log fold change Tl+ flux (F380Y/beta4) 0.0192 | log fold change Tl+ flux [1] -0.0342 | log fold change Tl+ flux (R275C) -0.012 | log fold change Tl+ flux (R275C/beta1) 0.00694 | log fold change Tl+ flux (R275C/beta2Delta) -0.0137 | log fold change Tl+ flux (R275C/beta4) 0.0367 | log fold change Tl+ flux (R275C/Slo1WT/beta2) 0.0344

Cc1nn(S(=O)(=O)c2ccccc2)c(C)c1Oc1ccc(Cl)cc1
inactive: log fold change Tl+ flux (R275C/beta2Delta) -0.0399 | log fold change Tl+ flux (R275C/Slo1WT/beta2) -0.0715
active: log fold change Tl+ flux (F380Y) -0.154 | log fold change Tl+ flux (F380Y/beta1) -0.178 | log fold change Tl+ flux (F380Y/beta2Delta) -0.15 | log fold change Tl+ flux (F380Y/beta4) -0.668 | log fold change Tl+ flux [1] -0.342 | log fold change Tl+ flux (R275C) -0.199 | log fold change Tl+ flux (R275C/beta1) -0.214 | log fold change Tl+ flux (R275C/beta4) -0.114
